Results as given in PMC7819943, “Rice protein-binding microarrays: a tool to detect cis-acting elements near promoter regions in rice”.
The full ranking holds about 68,000 sequences; the median of “fluorescence intensity (a.u.)” is about 9,100, and the highest 2% start at about 16,000. The sample holds the highest values, similar sequences and a random draw of the others, so the mix is not that of the screen.

These sequences were tested against OsWRKY34 (Oryza sativa, UniProt Q0JBA9 1-250) (assay: protein-binding microarray (RPBM); PBS, 2% BSA, 51.3 ng/ul salmon testes DNA, 50 uM zinc acetate, 200 nM TF, 25 C, 1 h; high values mean tight binding). Details: protein: recombinant; tags: N-terminal polyhistidine and DsRed monomer fusion (pET32a); label: CyDye5-dUTP incorporated in the synthesized complementary strand; 3' TTTTT single-stranded linker to array surface; dsDNA, one strand shown.
Outline: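 The binding signal for each feature is its fluorescence intensity in arbitrary units. An Axon 4000B scanner was used to read a custom Agilent array that had been made double-stranded with Cy5-dUTP primer extension, blocked with 2% BSA, incubated at 25 °C for 1 h with 200 nM protein in PBS, 2% BSA, salmon testes DNA and 50 µM zinc acetate, and washed. The protein was an N-terminal polyhistidine–DsRed transcription factor fusion from E. coli BL21-CodonPlus, purified on Ni–NTA.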

Chain of OsWRKY34 (Q0JBA9 entry or part of it): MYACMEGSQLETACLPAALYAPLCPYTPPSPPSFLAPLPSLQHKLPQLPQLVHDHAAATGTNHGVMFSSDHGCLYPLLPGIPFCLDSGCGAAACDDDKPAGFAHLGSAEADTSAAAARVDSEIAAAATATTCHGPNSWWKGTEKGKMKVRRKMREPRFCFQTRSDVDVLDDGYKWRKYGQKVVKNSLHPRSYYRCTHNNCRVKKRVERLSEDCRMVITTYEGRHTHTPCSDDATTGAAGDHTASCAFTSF

Sequence | binding signal
CGGTTGACTTTTTTTTTCTAATAAGCCAAAACGGCTTATTCGGAGTCACCTAGTGCAG | 18800 fluorescence intensity (a.u.)
GTTGACTTTTTGATTAACGTTTGACCATTCGTTTTATTCACGGAGTCACCTAGTGCAG | 9480 fluorescence intensity (a.u.)
CGCCACCATCGCTGCGCCGCCATCGCCACCACCGCAGCCGCGGAGTCACCTAGTGCAG | 8840 fluorescence intensity (a.u.)
TTGATCCTTTTTCGCCGCTCACGCCGAGCTGCCCCGACAACGGAGTCACCTAGTGCAG | 8340 fluorescence intensity (a.u.)
TCGTTTCTTTGCCAGCTGCGCATCCATTCAGCCGGTCGTACGGAGTCACCTAGTGCAG | 12700 fluorescence intensity (a.u.)
GCCTTTTTTCCTTTGTCTTTTTCCGGCCCGCGTTCTTTTTCGGAGTCACCTAGTGCAG | 17400 fluorescence intensity (a.u.)
GGCGGTATCGACGAAGAATCTCGGGGCGGTGGGGAGGTTTCGGAGTCACCTAGTGCAG | 17700 fluorescence intensity (a.u.)
CACCCTCGTTTCCACCCGCGCCCGCGCGCCGCGCGCCACTCGGAGTCACCTAGTGCAG | 10800 fluorescence intensity (a.u.)
GGGTTTTTTATATACTGGTAAATATTCGCTACCGTATTCGCGGAGTCACCTAGTGCAG | 9130 fluorescence intensity (a.u.)
TCTCCTAAAGATTCATGTTACGTATCTCTTACTTCAACAGCGGAGTCACCTAGTGCAG | 8710 fluorescence intensity (a.u.)
TTCTCTTTTTCTTTTTATTTTTTCGTTCTCGTCGCCGCCGCGGAGTCACCTAGTGCAG | 8330 fluorescence intensity (a.u.)
CAGGTAATGGATTGATTGCAGGGTTGGGATTTGACCAGGTCGGAGTCACCTAGTGCAG | 11300 fluorescence intensity (a.u.)
CCCTAAATATTTGACACCGTTGACTTTTTTAAATATGTTTCGGAGTCACCTAGTGCAG | 39600 fluorescence intensity (a.u.)
GTGATAGAAAAGTTGTGTGTGTATGAAATGTTTGATGCGACGGAGTCACCTAGTGCAG | 8750 fluorescence intensity (a.u.)
CTAGCTCACACACAATTGCATACACCTAGCTCAAAAGCCTCGGAGTCACCTAGTGCAG | 9080 fluorescence intensity (a.u.)
GTTGTTTGGTTGCGTGAGGAGAGGAGGAGGAGGAGGAGGACGGAGTCACCTAGTGCAG | 8200 fluorescence intensity (a.u.)
CTGTATCCATCCCTAAATATTTGACGCCGTTGACTTTTCTCGGAGTCACCTAGTGCAG | 25600 fluorescence intensity (a.u.)
ACTCCATTTACGGGCAACTCTTGCTTGCGCAACGGGCCTTCGGAGTCACCTAGTGCAG | 8790 fluorescence intensity (a.u.)
TGCCTGTAGTGGCGGTTGGGGATGCGGATAAGGCGAGGGGCGGAGTCACCTAGTGCAG | 14500 fluorescence intensity (a.u.)
ATGGTTGGTTTCGTGCTCTGTTTTTTTTTGGGAGAATTCGCGGAGTCACCTAGTGCAG | 12800 fluorescence intensity (a.u.)
TGTCACATTTTTCGTCGTCTCCATCTTCATCTTCTTGTCGCGGAGTCACCTAGTGCAG | 11200 fluorescence intensity (a.u.)
CTGACATGCGTCGCCATTGACTTTCGCCGCCGCCGCCGCGCGGAGTCACCTAGTGCAG | 9140 fluorescence intensity (a.u.)

Sequence | binding signal
CTACACTCCTAATCTCTCTCTCTTTCTCGAGTGGAATCCACGGAGTCACCTAGTGCAG | 8970 fluorescence intensity (a.u.)
CTCATCATCCCGTCCAAAATCAGCTGCCCGCGCCGACGACCGGAGTCACCTAGTGCAG | 8700 fluorescence intensity (a.u.)
CTGCACCTAAAGCCTTTCAGAAAACTTTTCACCCTGTCAACGGAGTCACCTAGTGCAG | 8740 fluorescence intensity (a.u.)
ACACGGCCACCCGCATCCGCACCACCCGCAAGCCGCGACGCGGAGTCACCTAGTGCAG | 9450 fluorescence intensity (a.u.)
GGGGAGGTTGCTGCTGCTGCTGGGCGGGTGGGCGGAGGGGCGGAGTCACCTAGTGCAG | 28100 fluorescence intensity (a.u.)
GTGTGGAGGTGGTGGGGAGTGTGAGGAGAGGGAGGGGATGCGGAGTCACCTAGTGCAG | 18000 fluorescence intensity (a.u.)
CATCCCAATTTTCTGGCCACACTTGCATCCCTCTGCCGCCCGGAGTCACCTAGTGCAG | 10800 fluorescence intensity (a.u.)
CTACTAGTACAGGCTATATCGCTTACTCCCTTTGTCCTAACGGAGTCACCTAGTGCAG | 8420 fluorescence intensity (a.u.)
TCTCCTCACCGGCCCCTCTTCCCCTTCGATTCTGGCGGCTCGGAGTCACCTAGTGCAG | 8880 fluorescence intensity (a.u.)
GTATGTGCCACGTCATCCAAAACCGGCCACAATACTGTCGCGGAGTCACCTAGTGCAG | 8130 fluorescence intensity (a.u.)
TCACACGTTTCATTGACGTTTCCTAGCATCCGACCTCTCTCGGAGTCACCTAGTGCAG | 9620 fluorescence intensity (a.u.)
CGTTCGCATCCACCACCAGTGCTCCGCCTGCCAGATCCATCGGAGTCACCTAGTGCAG | 9140 fluorescence intensity (a.u.)
TCACCATCTCGACTCAGCCAATCCATTTCTAAATTTTATACGGAGTCACCTAGTGCAG | 8690 fluorescence intensity (a.u.)
AGCGGTTTCTTGGTTGGGGTTTAGTGTCTGCATTGGATATCGGAGTCACCTAGTGCAG | 18200 fluorescence intensity (a.u.)
ACTCACACTAGCTTGAAACTATCTGCGTACTCAAATTCAACGGAGTCACCTAGTGCAG | 8080 fluorescence intensity (a.u.)
CGTACTATAATTTTGTCATTCCTGTTGAAATTTTATAATTCGGAGTCACCTAGTGCAG | 9340 fluorescence intensity (a.u.)
AGACGAATGGTCAAACACGTATTAAAAAGTCAACGGTGTCCGGAGTCACCTAGTGCAG | 19700 fluorescence intensity (a.u.)
CTCATCCGATTCCTGCGTTTTTCCTGCGCTCCAATCAAACCGGAGTCACCTAGTGCAG | 9990 fluorescence intensity (a.u.)
TGCTTTTGTATTTTTTTTGCTGTGTATATATCATAAACTTCGGAGTCACCTAGTGCAG | 8550 fluorescence intensity (a.u.)
TATAGGCCACTTGTGCCTCGGCTCACGTTGACCTGCCTTACGGAGTCACCTAGTGCAG | 8170 fluorescence intensity (a.u.)
AGTGTCTTTGACTTTTTGTTTGTAACGTTTGACCATTCGTCGGAGTCACCTAGTGCAG | 21900 fluorescence intensity (a.u.)
